# From PubChem BioAssay
# GALK inhibitor: galactokinase (human) inhibition. P51570. Purified GALK, Kinase-Glo residual ATP luminescence. Potency, µM (titrated, usually from 57.5 µM), for the others: top-dose activity change, negative = inhibition, most hits filed as inhibitors. actives 0.007% (n = 270,000); note: potency is the fitted concentration of half-maximal effect
#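 Luminescence from leftover ATP (Ultra-Glo luciferase/luciferin) served as read-out after a 1 h room-temperature reaction of 5 nM GALK with 35 uM ATP and 100 uM galactose.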
# FBPA coupling cs: inhibits coupling enzyme system, counter-screen for aldolase hits. coupling enzyme system counterscreen, AmpLite Red fluorescence. activity change, negative = inhibition, % at 58.2 µM, hits read low. actives 0.67% (n = 290,000); in the data active = activity change below about -30%
#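 Activity here indicates interference with the coupling reaction, not aldolase inhibition. Compounds at 57.5 uM final met coupling enzymes for 10 min at RT; substrate and AmpLite Red detection followed, with a 525/598 nm fluorescence read after 20 min.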
# Eya2 inh: inhibitors of human Eya2 phosphatase activity; Potency, µM (series often up to 76.9 µM), inactives show top-dose activity, negative = inhibition, actives largely listed as inhibitors; actives 0.006% (n = 330,000); O00167; recombinant Eya2, OMFP fluorescence dephosphorylation (OMFP is methylfluorescein phosphate); note: potency is the fitted concentration of half-maximal effect
# Target sequence (O00167 whole entry, looked up): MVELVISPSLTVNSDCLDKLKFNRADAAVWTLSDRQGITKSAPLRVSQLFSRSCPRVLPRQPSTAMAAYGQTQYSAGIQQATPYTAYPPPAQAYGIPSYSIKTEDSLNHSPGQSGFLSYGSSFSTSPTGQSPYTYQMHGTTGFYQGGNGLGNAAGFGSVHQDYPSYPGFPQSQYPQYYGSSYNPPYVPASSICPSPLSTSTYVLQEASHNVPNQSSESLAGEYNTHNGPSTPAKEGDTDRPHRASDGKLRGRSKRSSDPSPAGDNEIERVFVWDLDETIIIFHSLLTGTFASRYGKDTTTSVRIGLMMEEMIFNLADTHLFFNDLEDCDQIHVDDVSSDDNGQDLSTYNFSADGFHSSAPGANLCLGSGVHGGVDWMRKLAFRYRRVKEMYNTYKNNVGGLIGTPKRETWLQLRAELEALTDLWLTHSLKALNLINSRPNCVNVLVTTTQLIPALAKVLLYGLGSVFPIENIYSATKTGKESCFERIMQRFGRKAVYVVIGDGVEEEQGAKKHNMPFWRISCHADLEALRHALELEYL
#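 Eya2 (0.2 uM) preincubated 10 min at ambient with compound, then OMFP substrate added at 50 uM; 10 min reaction in 50 mM HEPES pH 7.5, 50 mM NaCl, 5 uM MgCl2, 0.05% BSA, 1 mM DTT. Fluorescence read at Ex 485/Em 525 nm.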
# PI4K2A inh: blocks human PI4K2A kinase activity; Q9BTU6; purified PI4K2A, ADP-Glo luminescence, 1 h; hits give low values; activity change, negative = inhibition, % at 76.9 µM; actives 0.13% (n = 420,000); in the data active = activity change below about -50%; inconclusive = mostly about -30% to -49%;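 note: -100% = wells without enzyme as full effect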
#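 In this quantitative HTS, ADP production by PI4K2A was quantified luminescently after 1 h at ambient temperature; 100 microM adenosine served as plate-quality control.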
# USP1-UAF1 inh: inhibitors of human USP1/UAF1 deubiquitinase; Potency, µM (series often up to 57.1 µM), inactives show top-dose activity change, negative = inhibition, usual class: inhibitors; O94782; actives 0.23% (n = 390,000); recombinant USP1/UAF1, Ub-Rhodamine cleavage fluorescence; AID 743255; note: potency is the fitted concentration of half-maximal effect; nearly all actives have a fitted effect of over 60% in size
#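 USP1/UAF1 complex at 1 nM was preincubated with compound for 15 min at room temperature, then Ub-Rho substrate (150nM final) was added. Fluorescence (480/540 nm) was read kinetically, 6 reads every 60 seconds.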
# USP2a inh: blocks human ubiquitin-specific protease USP2a. O75604. USP2 core, Ub-CHOP2 coupled fluorogenic reporter, 485/531. Potency, µM (highest dose often 38.3 µM), for inactives: at the highest dose activity change, negative = inhibition, hits mostly inhibitors. actives 0.01% (n = 330,000). AID 463254;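 note: potency is the fitted concentration of half-maximal effect; plate controls were DMSO wells for no effect and full inhibition by NEM control for full effect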
#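 Deubiquitinase activity read as fluorescence (485/531 nm) after Ub-CHOP2 cleavage activates the enterokinase reporter on its substrate; USP2 core 10nM, Ub-CHOP2 and substrate 25nM each, 30min compound preincubation then 60min RT; data normalized to NEM, curves fitted.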
# The depositor's hits bear a star; ? = inconclusive; . = not tested or not shown; + = active, no number; ! = not active in a repeat; [ ] = another dose, or the depositor's remark. Sampled rows, rich in hits. Any-hit rate of the full collection: about 0.71%. Unless noted, calls come from the whole dose curve; as a rule, active = well fitted curve in the direction sought with a large enough effect; inconclusive = small, poorly fitted or top-dose-only effect, or another doubt; inactive = no such curve, though single readings can be large; an effect the other way counts as inactive or inconclusive. Unless noted, % is set by controls: 0 for no effect and ±100 for the full control effect.
SMILES,GALK inhibitor,FBPA coupling cs,Eya2 inh,PI4K2A inh,USP1-UAF1 inh,USP2a inh
COCCn1c(SCC(=O)Nc2nnc(C)s2)nnc1-c1c[nH]c2ccccc12,1.7%,0.1,8.3%,5.8,4.0%,-0.5%
CC(C)(O)[C@@H]1CCC[N+]2(C)CCCC[C@H]12 (some centres undefined),.,-1.6,.,.,.,.
COc1ccc(C(=O)c2c(C(F)(F)F)oc3c2C(=O)c2ccccc2C3=O)cc1OC,1.2%,-54.6*,-4.0%,-5.8,?,-19.1%
O=C1/C(=C/c2ccc(O)c(O)c2)Oc2cc(O)ccc21,-23.1%,-6.9,-24.3%,0.3,-19.9%,1.3%
CC(C)CO/N=C1/C[C@@H](O)[C@@H](O)[C@@H]2[C@@H]3C(=O)N(C(C)(C)C)C(=O)[C@H]3CC[C@@H]12,.,1.3,.,.,.,.
COC(=O)[C@]12C[C@H](CC(=O)NCCC(C)C)C(=O)N(Cc3ccco3)C1=C[C@H](COCc1ccccc1)O[C@@H]2C,.,.,.,-0.9,.,.
N#C/C(=C/c1ccc(N2CCOCC2)o1)c1ccc(Br)cc1,-5.7%,.,9.2%,0.1,107.2%,1.4%
CCOC(=O)/C(=C/C=C1\Sc2cc(OCC)c(OCC)cc2N1CC)C(C)=O,0.9%,-3.0,11.1%,2.1,22.4µM*,?
Cn1ccc2cc(-c3ccc4ncnc(NCc5cccc(F)c5)c4c3)ccc21,.,.,3.6%,.,.,3.3%
CCCSS/C(CCO)=C(\C)N(C=O)Cc1cnc(C)nc1N,.,.,.,0.1,.,.
COC(=O)[C@]12C[C@H](CC(=O)NCCCCc3ccccc3)C(=O)N(Cc3ccco3)C1=C[C@H](COCc1ccccc1)O[C@@H]2C,.,.,.,-5.2,.,.
O=C(N/N=C\c1ccc(Sc2ccccn2)o1)c1cccc(Br)c1,0.2%,.,3.16µM*,1.6,-10.6%,-1.8%
CCc1ccccc1N1CSC2=C(C#N)C(c3cc(OC)c(OC)cc3OC)CC(=O)N2C1 (centres undefined),-0.5%,-52.3*,3.9%,-12.2,-15.4%,-5.1%
COc1cc(C(=O)O/N=C2\C=CC(=O)C(C)=C2)cc(OC)c1OC,-2.0%,-81.9*,5.6%,33.2,-29.6%,1.8%
Oc1ccc2oc3c(c2c1C=NCc1ccncc1)CCCC3,-2.7%,-35.5*,-8.9%,-3.0,-21.4%,0.5%
CCN(CC)c1ccc2cc(-c3nc(-c4cc(OC)c(OC)c(OC)c4)no3)c(=O)oc2c1,.,.,.,-0.7,39.8µM*,.
CCOC(=O)c1c(OCC)[nH]c2c1cc(O)c1ccccc12,0.9%,-49.4*,-5.3%[15.4 µM],0.9,?,2.0%
C=CCOc1ccc(C2C(C(=O)c3cccs3)=C(O)C(=O)N2c2nnc(C)s2)cc1 (centres undefined),.,.,.,-1.3,47.9%,.
COc1ccc(C2C(C(=O)c3cccs3)=C(O)C(=O)N2c2nnc(C)s2)cc1OC (centres undefined),-1.3%,9.0,15.8%,-0.9,3.98µM*,9.3%
CCCOc1cc2c(C#N)c(N3CCCC3)nc(N)c2c(N)n1,.,.,.,-13.4,28.2µM*,.
Cc1[nH]cnc1CN1CCc2c(c3ccccc3n2C)C1=O,.,.,.,-14.1,35.5µM*,.
CC1=C/C(=C(\c2cc(C)c(O)c(Br)c2)c2ccccc2S(=O)(=O)O)C=C(Br)C1=O,29.5%,-20.0,-19.8%,-69.4*,?,-22.8%
O=C1Cc2ccccc2C(=O)N1,.,.,.,-56.4*,.,.
COc1cc2nc(Cl)nc(N)c2cc1OC,.,.,.,-3.7,.,.
C[C@@H]1O[C@H]2C3=C(C(=O)[C@H]4O[C@@H]4[C@H]3O)[C@@H]1[C@@H]1[C@@H](C)OC=C3[C@H](O)[C@H]4O[C@@H]4/C(=N\OCc4ccccc4)[C@]312,.,0.8,.,.,.,.
SMILES,GALK inhibitor,FBPA coupling cs,Eya2 inh,PI4K2A inh,USP1-UAF1 inh,USP2a inh
COc1cccc2c1C(=O)c1c(O)c3c(c(O)c1C2=O)C[C@](O)(C(C)=O)C[C@H]3O[C@@H]1C[C@@H](N)[C@@H](O)[C@@H](C)O1,.,.,22.8%,-10.6,12.6µM*,?
O=C(NC1CCCCCCC1)c1ccccc1-c1ccccc1,.,-35.8*,5.2%,7.0,-6.2%,3.2%
C[C@@H]1/C=C\CC(=O)OC[C@H](C)C(=O)N2CCC[C@@H]2C(=O)OC1,.,1.6,.,.,.,.
Nc1ccc(-c2nc3ccc(C(=O)O)cc3s2)cc1,2.5%,5.2,-5.4%,-25.8,-21.4%,3.8%
O=C(Nc1ccc(C(=O)O)cc1)/C(=C\C=C\c1ccccc1)NC(=O)c1ccc(Br)cc1,3.7%,4.3,-1.3%,1.3,+,-0.7%
CCN(C(=S)Nc1cccnc1)c1ccccc1,-0.3%,-0.5,-3.2%,-2.0,-17.9%,2.5%
Cc1cc(C)c(S(=O)(=O)Nc2cccc3cccnc23)c(C)c1,.,-16.3,.,.,.,.
COC(=O)CCCC1=CC2=C(c3ccccc3)C(=O)C(C)(OC(=O)C3CCCC3)C(=O)C2=CN1C1CCCCC1 (centres undefined),-2.0%,-31.2*!,-1.0%,-11.1,-24.0%,5.5%
N#C/C(=C\N1CCN(Cc2ccc3c(c2)OCO3)CC1)c1nc2ccccc2s1,-0.2%,-0.4,7.3%,2.8,31.6µM*,0.0%
O=C(NC1CCCCCC1)c1ccccc1-c1ccccc1,-0.8%,3.3,-5.3%,-1.2,-3.1%,1.7%
N#C/C(=C/c1ccc(N2CCCCC2)o1)C(=O)Nc1ccc(Cl)cc1,0.1%,3.3,?,0.7,28.2µM*,12.2%
O=S(=O)(O)c1ccc(O)c2cc(Nc3ccccc3)ccc12,.,.,.,?,12.6µM*,.
COc1cc(C2CC(=O)N3CN(c4ccccc4C)CSC3=C2C#N)cc(OC)c1OC (centres undefined),6.6%,-35.8*,-1.5%,.,.,-5.1%
CC(=O)N(C)C1=C(O)c2ccccc2C(=O)C1=O,-1.4%,.,-0.5%,-24.4,?,-0.8%
Cc1ccc(-c2c(C(=O)N/N=C/c3cccc(Cl)c3)nnn2-c2nonc2N)cc1,4.9%,-35.5*,-4.3%,-5.9,-23.6%,-6.8%
CN(C(=S)Nc1cccnc1)c1ccc(O)cc1,0.9%,-33.3*,-3.1%,-23.0,-3.6%,-0.6%
COc1cc2c(C#N)c(N3CCN(c4ccccc4OC)CC3)nc(N)c2c(N)n1,-3.8%,-52.3*,4.6%,-54.7*,-5.8%,-5.3%
